In PubChem BioAssay (NCATS):
Results filed as inconclusive are left out. A number with no mark means an inactive call. Activity calls are given as the source filed them. Calls follow the shape of the dose curve; as a rule, active = well fitted cell-killing curve with a large enough effect; inconclusive = small, poorly fitted or top-dose-only effect, or effect the other way; inactive = no such curve, though single readings can be large or run the other way. Positions of bridges follow the written chain, without caps; N, C: chain ends. Non-standard residues stand in square brackets, D forms with d. Residues, ends and D or L forms follow the SMILES beside them. ξ: configuration not given here. *: point of attachment. Octanoyl(6-Me) = CCC(C)CCCCC(=O)*; ξThr(3R) = C[C@@H](O)C(N)C(=O)O; dDab = NCC[C@@H](N)C(=O)O; Dab = NCC[C@H](N)C(=O)O

assay: Quantitative High-Throughput drug screen in 47 multiple myeloma cell lines against the NCATS MIPE library collection: Delta47_JCRB cell viability assay (AID 1918925; also: nearly all actives have a fitted effect of over 45% in size); conditions: Delta47 myeloma viability, CellTiter-Glo ATP, 48 h; series mostly up to 45.8 µM; viability (% of DMSO): at the top concentration
In short: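 We plated 500 myeloma cells per well, pinned in MIPE 4.0 compounds, and incubated for 48 hours at 37C. ATP was then quantified with CellTiter-Glo, with DMSO and media-only wells defining 100% and 0%.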
Potency is read from the fitted curve at half-maximal effect.

| SMILES | Potency | viability (% of DMSO) [%] |
| --- | --- | --- |
| CCOc1cc2ncc(C#N)c(Nc3ccc(OCc4ccccn4)c(Cl)c3)c2cc1NC(=O)C=CCN(C)C | 590 nM (active) |  |
| CC(C)(N)c1ccc(-c2nc3ccccc3nc2-c2ccccc2)cc1 | 5900 nM (active) |  |
| C[C@H](O)[C@@H]1C(=O)N2C(C(=O)O)=C(S[C@@H]3CN[C@H](CNS(N)(=O)=O)C3)[C@@H](C)[C@@H]12 |  | 127 |
| CC(C=CC(=O)NO)=C[C@@H](C)C(=O)c1ccc(N(C)C)cc1 | 235 nM (active) |  |
| COc1ccc(S(=O)(=O)Nc2cccnc2Nc2ccc(O)cc2)cc1 | 26.4 nM (active) |  |
| O=C(C[C@@H]1CC=CCCC(=O)O[C@H](c2ccccc2)CNC1=O)NCc1ccc(Cl)cc1 | 10500 nM (active) |  |
| CC[C@]12C=CCN3CC[C@@]4(c5cc([C@@]6(C(=O)OC)C[C@H]7C[C@@H](C(C)(F)F)CN(Cc8c6[nH]c6ccccc86)C7)c(OC)cc5N(C)[C@H]4[C@@](O)(C(=O)OC)[C@H]1OC(C)=O)[C@@H]32 | 9.3 nM (active) |  |
| C=C1C(=O)O[C@H]2[C@@H]1CCC(C)=CCC[C@@]1(C)O[C@@H]21 | 2350 nM (active) |  |
| CN1C(C(=O)Nc2ccccn2)=C(O)c2sc(Cl)cc2S1(=O)=O | 2960 nM (active) |  |
| CC[C@H](CC[C@@H](C)[C@H]1CC[C@H]2[C@@H]3CC=C4C[C@@H](O)CC[C@]4(C)[C@@H]3CC[C@]12C)C(C)C |  | 89.9 |
| Nc1nc(=O)n([C@H]2CSC(CO)O2)cc1F (some centres not stated) |  | 110 |
| CCNC(=O)Nc1ccc(-c2nc3c(c(N4CCOC[C@H]4C)n2)CCN(C2COC2)C3)cc1 | 743 nM (active) |  |
| Cc1ccc2nc(NCCN)c3ncc(C)n3c2c1 | 5900 nM (active) |  |
| O=C(NC1CC1)c1cccc(-c2ccc3c(NC(=O)C4CC4)n[nH]c3c2)c1 | 7430 nM (active) |  |
| C[C@@H](Oc1ccc2[nH]nc(C=Cc3cnn(CCO)c3)c2c1)c1c(Cl)cncc1Cl | 469 nM (active) |  |
| CC(=O)O[C@@]12CO[C@H]1C[C@H](O)[C@@]1(C)C(=O)[C@H](O)C3=C(C)[C@@H](OC(=O)C(O)[C@@H](NC(=O)OC(C)(C)C)c4ccccc4)C[C@@](O)([C@@H](OC(=O)c4ccccc4)[C@@H]21)C3(C)C (some centres not stated) |  | 42.9 |
| CC(=O)OCC(=O)[C@@]1(O)CC[C@H]2[C@@H]3CCC4=CC(=O)CC[C@]4(C)[C@@H]3C(=O)C[C@@]21C |  | 123 |
| C[C@@H]1[C@H](C)CC[C@]2(C(=O)O)CC[C@]3(C)C(=CC[C@@H]4[C@@]5(C)C[C@@H](O)[C@H](O)[C@@](C)(CO)[C@H]5CC[C@]43C)[C@@H]12 |  | 87.7 |
| CC(C)(O)[C@H]1CC[C@@](C)([C@H]2[C@@H](O)C[C@@]3(C)[C@@H]4C[C@H](O[C@@H]5O[C@H](CO)[C@@H](O)[C@H](O)[C@@H]5O)[C@H]5C(C)(C)[C@@H](O[C@@H]6OC[C@@H](O)[C@H](O)[C@@H]6O)CC[C@@]56C[C@@]46CC[C@]23C)O1 |  | 117 |
| O=C(C=Cc1ccc(CN(CCO)CCc2c[nH]c3ccccc23)cc1)NO | 105 nM (active) |  |
| CCC(C)CCCCC(=O)N[C@@H](CCN)C(=O)NC(C(=O)N[C@H](CCN)C(=O)N[C@@H]1CCNC(=O)C([C@@H](C)O)NC(=O)[C@@H](CCN)NC(=O)[C@@H](CCN)NC(=O)[C@@H](CC(C)C)NC(=O)[C@H](Cc2ccccc2)NC(=O)[C@H](CCN)NC1=O)[C@@H](C)O (stereo partly drawn) ({Octanoyl(6-Me)}-[Dab][ξThr(3R)][dDab][dDab][Dab]F[dL][dDab][dDab][ξThr(3R)]; lactam 4-C) |  | 96.6 |
| O=C(O)C[C@H](O)C[C@H](O)C=Cc1c(C2CC2)nc2ccccc2c1-c1ccc(F)cc1 | 8330 nM (active) |  |
| COc1cc(N2CCC(C(N)=O)CC2)ccc1Nc1nc(N)c(Cl)c(Nc2ccccc2S(=O)(=O)C(C)C)n1 | 83.3 nM (active) |  |
| C#CCC(Cc1cnc2nc(N)nc(N)c2n1)c1ccc(C(=O)N[C@@H](CCC(=O)O)C(=O)O)cc1 (some centres not stated) |  | 125 |
| COc1cc([C@@H]2c3cc4c(cc3[C@@H](O[C@@H]3O[C@@H]5CO[C@@H](c6cccs6)O[C@@H]5[C@H](O)[C@@H]3O)[C@H]3COC(=O)[C@H]23)OCO4)cc(OC)c1O | 935 nM (active) |  |
| CCc1c(O)cc(O)c(C(=O)c2ccc(OCCN3CCOCC3)c(OC)c2)c1CC(=O)N(CCOC)CCOC | 1660 nM (active) |  |
| COc1cc(OC)cc(-c2ccc3ncc4ccc(=O)n(-c5ccc(N6CCNCC6)c(C(F)(F)F)c5)c4c3c2)c1 | 1480 nM (active) |  |
